This is a sample that favours compounds with a hit; in the whole collection about 2% have one here.
BJeLR viability – MLPCN primary cell-based screen for lethality selective to Ras in HRASV12 cells. BJeLR (HRASV12) viability, CellTiter-Glo ATP luminescence, 48 h. inhibition, % (no concentration beside the values). 0.17% of 300,000 active. AID 1554, 2009; in the data active = inhibition above about 50%
PrP 5UTR inh – inhibition of PrP 5' UTR reporter expression; inhibition, % (no concentration beside the values); cell-based PrP 5' UTR mRNA reporter, plate reader; 0.35% of 340,000 active; in the data active = inhibition above about 52%; also: 0 = median of the neutral control wells
Y pestis TopoI – Yersinia pestis topoisomerase I inhibitors, primary screen, biochemical, cleavage product accumulation, plate reader, single point; activity, % at 10 µM; 0.064% of 360,000 active; AID 504884, 2011; Y. pestis Topo-I cleavage product accumulation; in the data active = activity above about 50%, passing the limit was not always enough
PfHsp40 rescue – rescue of yeast from PfHsp40 toxicity, primary screen, S. cerevisiae, ATP luminescence; growth rescue, % at 12.5 µM; AID 504582, 2011; S. cerevisiae expressing PfHsp40, growth rescue; 0.68% of 340,000 active; in the data active = growth rescue above about 28%, passing the limit was not always enough;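 also: yeast W303a lacking pdr1 and pdr3 grown in galactose medium; growth measured after three days at 30 °C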
PrPC surface inh – inhibitors of human cell surface prion protein PrPC, primary screen, cell-based, TR-FRET. inhibition, % at 13.8 µM. TR-FRET read-out. 0.43% of 370,000 active; in the data active = inhibition above about 24%; also: 0% = median of the test wells and 100% = reference compound wells
CCHF vOTU inh-1 – CCHFV vOTU protease inhibitors, primary screen, biochemical, Pep-AMC substrate, fluorescence. inhibition, % at 11.5 µM. Crimean-Congo hemorrhagic fever virus L polyprotein viral ovarian tumor (vOTU) protease …. AID 651958, 2012. 0.55% of 370,000 active; also: 0% = vehicle wells with enzyme and 100% = no enzyme wells
CCHF vOTU inh-2 – CCHFV vOTU protease inhibitors, confirmation, biochemical, Pep-AMC substrate, fluorescence. 17% of 1,900 active. shares compounds with CCHF vOTU inh-1. Recombinant CCHFV vOTU. inhibition, % at 11.5 µM
Starred values were filed as active, the others as inactive; / = no result shown. Rule as the data show it, unless noted: active = inhibition above about 30%; inactive = the rest.

SMILES	BJeLR viability	PrP 5UTR inh	Y pestis TopoI	PfHsp40 rescue	PrPC surface inh	CCHF vOTU inh-1	CCHF vOTU inh-2
C[C@H]1C2CC(OC(=O)Nc3ccccc3C(F)(F)F)C(C2)[C@H]2CCCCN21 (stereo not given in full)	/	/	/	/	-13	-5	/
O=S(=O)(Nc1cccc2ccccc12)c1ccccc1	2	3	3	0	5	-2	/
CN1CCCCC(NC(=O)c2cccc(F)c2)C1=O (stereo not given)	/	/	/	/	-2	-7	/
O=C(CN1CCN(c2ccc(O)cc2)CC1)Nc1cc(S(=O)(=O)N2CCCCC2)ccc1Cl	-6	5	2	0	12	9	/
CCCCCCCCN1C(=O)[C@@H](CC(=O)NCC2CCCCC2)C[C@@]2(C(=O)OC)C1=C[C@H](COCc1ccccc1)O[C@@H]2C	/	/	/	/	1	31*	0
Cc1ccc(S(=O)(=O)N2[C@@H](c3ccccc3)C(C(=O)O)=CC[C@H]2c2ccc(C(C)C)cc2)cc1	/	-23	4	133*	5	30*	2
CN(CCCOC(=O)c1cc2ccccc2o1)C1CN(Cc2cn(Cc3ccccc3Cl)nn2)S(=O)(=O)C1 (stereo not given)	/	/	/	/	12	7	/
O=C1NC(c2ccc(-c3ccccc3[N+](=O)[O-])o2)C(C(=O)c2ccc(F)cc2)C(O)(C(F)(F)F)N1 (stereo not given)	-18	3	2	1	-19	42*	5
COC(=O)C1CN(Cc2ccc(F)cc2)CCS(=O)(=O)N1Cc1cn(Cc2ccc(F)cc2)nn1 (stereo not given)	/	/	/	/	-6	30*	-10
Cc1cccc(NC(=O)CN2C(=O)S/C(=C\c3ccc(O)c([N+](=O)[O-])c3)C2=O)c1	3	2	-8	0	-7	31*	2
O=[N+]([O-])c1cccc2ccc(/C=C/c3cccc(Br)c3)nc12	-10	-37	-13	-1	5	31*	-12
Nc1nc(N)nc(-c2cc(O)ccc2O)n1	/	6	-7	-2	-2	29	/
CCN(CCO)c1ccc(N=Cc2c(O)n(C)c(=S)[nH]c2=O)cc1	0	/	2	/	-7	32*	-10
Cc1nnc(Sc2cc(NCCCO)c([N+](=O)[O-])c3nonc23)s1	-4	-10	-12	0	-18	31*	9
CCOC(=O)[C@]12CCCC=C1N(CCc1ccc(OC)c(OC)c1)C(=O)[C@H](CC(=O)N1CCCC1)C2	/	/	/	/	-4	33*	-23
CCCCc1c(-c2ccc(F)cc2F)ncn1CCc1ccccc1OC	/	/	/	/	3	40*	5
Cc1cccc(C)c1-n1cccc1/C=C1/C(=N)N2C(=NC1=O)SN=C2S(C)(=O)=O	-7	-13	-1	2	-1	35*	23
C[C@H]1C(C(=O)N(C)C2CCCCC2)=Cc2c(n(-c3ccc(F)cc3)c(=O)n2CCCOc2ccccc2)C=C1c1ccccc1	/	/	/	/	-1	3	/
COc1ccc(S(=O)(=O)N2CCOC23CCN(S(=O)(=O)c2cc(C)ccc2OC)CC3)cc1	4	-14	0	1	-6	-10	/
Cc1ccc(S(=O)(=O)N2[C@@H](c3ccc(C(C)(C)C)cc3)C(C(=O)O)=CC[C@H]2c2cccc(Cl)c2)cc1	/	-4	11	-1	0	38*	11
O=C(O)CN1C(=O)/C(=C\c2ccccc2OCc2ccc(F)cc2)SC1=S	7	-10	6	8	-13	35*	7
Cc1cc(/C=C2/C(=N)N3C(=NC2=O)SN=C3S(C)(=O)=O)c(C)n1-c1ccc(F)cc1	1	-13	2	-1	-6	5	/
O=C(CN1CCN(Cc2ccccc2)CC1)N/N=C\c1ccccc1[N+](=O)[O-]	/	/	/	/	-8	11	/
CC(=O)N(Cc1c(C)nn(-c2ccccc2)c1Cl)c1ccc(Cl)cc1	-2	-29	4	1	0	4	/
CCCCCCCCNS(=O)(=O)/C=C/c1ccccc1CNC(=O)OC(C)(C)C	/	/	/	/	-2	36*	16
O=C(NCCCO)c1ccc2nc(-c3ccco3)c(-c3ccco3)nc2c1	/	-20	-1	0	-28	40*	55*

Compound activity as filed in PubChem.
